Results as given in PubChem BioAssay (NCI).
Compounds without any hit were thinned out: in the full panel of roughly 83,000, 20% have a hit.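 Assay: single dose, 48 h. Readout: percent growth (0 = no net growth; negative = cell death). Active: <10.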 Calls of active or inactive are those of the source.

Columns and labels:
Test in all cases: NCI-60 one-dose screen, 48 h (100 = growth as untreated, 0 = no growth, -100 = all killed)
Settings in all cases: 10 µM unless noted
HCT-15 colon = test system: HCT-15 colon
HT29 colon = test system: HT29 colon
SNB-75 CNS = test system: SNB-75 CNS
SNB-19 CNS = test system: SNB-19 CNS
U251 CNS = test system: U251 CNS
PC-3 prostate = test system: PC-3 prostate
UACC-62 melanoma = test system: UACC-62 melanoma
LOX IMVI melanoma = test system: LOX IMVI melanoma
SK-MEL-28 melanoma = test system: SK-MEL-28 melanoma
SK-MEL-5 melanoma = test system: SK-MEL-5 melanoma

Measured: growth

CCN(CC)CCCC(C)NCc1ccccc1 (stereo unspecified)
inactive: HCT-15 colon 101% | HT29 colon 83.4% | SNB-75 CNS 99.8% | SNB-19 CNS 101% | U251 CNS 99.2% | PC-3 prostate 91.2% | UACC-62 melanoma 97.5% | LOX IMVI melanoma 100% | SK-MEL-28 melanoma 102%

COc1ccc(Cn2cnc3cc(C(=O)Nc4cccc5ccccc45)ccc32)c(OC)c1
inactive: SNB-75 CNS 35.4% [30 µM] | SNB-19 CNS 21.5% [30 µM] | U251 CNS 17.5% [30 µM] | PC-3 prostate 17.4% [30 µM] | UACC-62 melanoma 14.8% [30 µM] | LOX IMVI melanoma 12.1% [30 µM] | SK-MEL-28 melanoma 60.6% [30 µM]
active: HCT-15 colon 3.1% [30 µM] | HT29 colon 8.08% [30 µM]

CCCCn1c(=O)[nH]c(N)c(C(c2ccc(F)cc2)c2c(N)[nH]c(=O)n(CCCC)c2=O)c1=O
inactive: HCT-15 colon 95.7% | HT29 colon 66.4% | SNB-75 CNS 62.2% | SNB-19 CNS 74% | U251 CNS 65.3% | PC-3 prostate 53.9% | UACC-62 melanoma 55.6% | LOX IMVI melanoma 58.9% | SK-MEL-28 melanoma 74.7%

CCCCS(=O)(=O)Oc1ccc(-c2nc(C)c(C(=O)OCC)s2)cc1C=O
inactive: HCT-15 colon 50.6% | HT29 colon 18.5% | SNB-75 CNS 89% | SNB-19 CNS 53.8% | U251 CNS 49.6% | PC-3 prostate 53.9% | UACC-62 melanoma 64.6% | LOX IMVI melanoma 28.3% | SK-MEL-28 melanoma 90%

Cc1cn(C2CCCCC2)c(=O)[nH]c1=O
inactive: HCT-15 colon 99.2% | HT29 colon 96% | SNB-75 CNS 94.4% | SNB-19 CNS 114% | U251 CNS 108% | SK-MEL-5 melanoma 105% | UACC-62 melanoma 109% | LOX IMVI melanoma 111% | SK-MEL-28 melanoma 109%

CC[C@@H](C[C@H](CCO)c1ccccc1)c1cc2ccccc2o1
inactive: HCT-15 colon 95.3% | HT29 colon 82.7% | SNB-75 CNS 79.9% | SNB-19 CNS 97.4% | U251 CNS 90.9% | SK-MEL-5 melanoma 106% | UACC-62 melanoma 88.4% | LOX IMVI melanoma 101% | SK-MEL-28 melanoma 102%

OCCCCc1nccc2c1[nH]c1ccccc12
inactive: HCT-15 colon 104% | HT29 colon 94.6% | SNB-75 CNS 80.5% | SNB-19 CNS 110% | U251 CNS 108% | SK-MEL-5 melanoma 97.5% | UACC-62 melanoma 96.8% | LOX IMVI melanoma 99.8%

O[C@H]1CO[C@H]2[C@@H]1OC[C@@H]2Oc1ccc(Nc2ccnc(Nc3ccc(O[C@H]4CO[C@H]5[C@@H]4OC[C@@H]5O)c(Cl)c3)n2)cc1Cl
active: HT29 colon 9.26% | SNB-75 CNS -1.57% | SNB-19 CNS 7.59% | U251 CNS 7.71% | UACC-62 melanoma -74% | LOX IMVI melanoma -8.35%
inactive: HCT-15 colon 26.4% | PC-3 prostate 15.7% | SK-MEL-28 melanoma 20.4%

C=C(C)[C@@H]1CC[C@]2(CNCCO)CC[C@]3(C)[C@H](CC[C@@H]4[C@@]5(C)CCC(N)[C@@](C)(CO)[C@@H]5CC[C@]43C)[C@@H]12 (stereo partly specified)
active: HT29 colon -56.8% | U251 CNS -86.1% | UACC-62 melanoma -75.7% | SK-MEL-28 melanoma -85.7%
inactive: HCT-15 colon 32.4% | SNB-75 CNS 73.5% | SNB-19 CNS 29.8% | PC-3 prostate 20.1%

CN1CCN(C2=C(Cl)C(=O)c3ccccc3C2=O)CC1
inactive: HCT-15 colon 33% | HT29 colon 66.7% | SNB-75 CNS 90.9% | SNB-19 CNS 93.1% | U251 CNS 87% | PC-3 prostate 60.5% | UACC-62 melanoma 32.9% | LOX IMVI melanoma 11.4% | SK-MEL-28 melanoma 73.8%

Cc1nc(-c2ccccc2)cc2c(O)c(C(=O)N/N=C/c3ccc(N(C)C)cc3)[nH]c(=O)c12
inactive: HCT-15 colon 83.1% | HT29 colon 72.9% | SNB-75 CNS 62.2% | SNB-19 CNS 117% | U251 CNS 41.8% | SK-MEL-5 melanoma 83.4% | UACC-62 melanoma 97.3% | LOX IMVI melanoma 75.8% | SK-MEL-28 melanoma 80.2%

Cc1c(Cl)cccc1NS(=O)(=O)c1ccccc1
inactive: HCT-15 colon 97.3% | HT29 colon 99.8% | SNB-75 CNS 87.9% | SNB-19 CNS 106% | U251 CNS 106% | SK-MEL-5 melanoma 96.7% | UACC-62 melanoma 102% | LOX IMVI melanoma 104%

CC(=O)Nc1ccc(-c2cc3c(NCc4ccc(F)cc4)ncnc3s2)cc1
inactive: HCT-15 colon 88.8% | HT29 colon 102% | SNB-75 CNS 70.1% | SNB-19 CNS 57.8% | U251 CNS 77.6% | PC-3 prostate 81% | UACC-62 melanoma 73% | LOX IMVI melanoma 82.4% | SK-MEL-28 melanoma 93.5%

N#Cc1c(NC(=O)c2ccccc2I)sc2c1CCCC2
inactive: HCT-15 colon 21.5% | HT29 colon 17.4% | SNB-75 CNS 16.7% | SNB-19 CNS 39.2% | U251 CNS 29.7% | PC-3 prostate 47.1% | UACC-62 melanoma 38% | LOX IMVI melanoma 36.8% | SK-MEL-28 melanoma 64.1%

O=C1C=CC(=Nc2cc(Br)c(O)c(Br)c2)C=C1
inactive: HCT-15 colon 65.1% | HT29 colon 62% | SNB-75 CNS 68.3% | SNB-19 CNS 96.8% | U251 CNS 43.7% | SK-MEL-5 melanoma 87.4% | UACC-62 melanoma 67.6% | LOX IMVI melanoma 48.6% | SK-MEL-28 melanoma 75.1%

C=C(CNCCc1ccc(O)cc1)[C@@H]1CC[C@]2(COC3CCCCO3)CC[C@]3(C)[C@H](CC[C@@H]4[C@@]5(C)CCC(NCCO)C(C)(C)[C@@H]5CC[C@]43C)[C@@H]12 (stereo partly specified)
active: HCT-15 colon -93.5% | HT29 colon -90.3% | SNB-75 CNS -17.6% | SNB-19 CNS -93.9% | U251 CNS -95% | PC-3 prostate -92.6% | UACC-62 melanoma -85.9% | SK-MEL-28 melanoma -94.4%

Cc1csc(NC(=O)c2sc3nc(-c4cccs4)ccc3c2N)n1
inactive: HCT-15 colon 102% | HT29 colon 102% | SNB-75 CNS 102% | SNB-19 CNS 112% | U251 CNS 91.3% | PC-3 prostate 82.6% | UACC-62 melanoma 98.2% | LOX IMVI melanoma 95.1% | SK-MEL-28 melanoma 115%

Nc1nc(I)c2ncn(C3OC(CO)C(O)C3O)c2n1 (stereo unspecified)
inactive: HCT-15 colon 104% | HT29 colon 141% | SNB-75 CNS 130% | SNB-19 CNS 102% | U251 CNS 100% | PC-3 prostate 124% | UACC-62 melanoma 90.4% | LOX IMVI melanoma 93.5% | SK-MEL-28 melanoma 126%

COc1ccc(/C(C)=C(\c2ccc(Cl)cc2)c2ccc(OCCN3CCCC3)cc2)cc1F
inactive: SNB-75 CNS 47.6% | SNB-19 CNS 42.8% | U251 CNS 19.1% | PC-3 prostate 30%
active: HCT-15 colon 1.16% | HT29 colon -10.5% | UACC-62 melanoma -30.2% | LOX IMVI melanoma -88.3% | SK-MEL-28 melanoma -42.1%

CNC=O
inactive: HCT-15 colon 99.3% | HT29 colon 92.6% | SNB-75 CNS 86.8% | SNB-19 CNS 97.5% | U251 CNS 100% | SK-MEL-5 melanoma 59.9% | UACC-62 melanoma 96.2% | LOX IMVI melanoma 97.1%

NC(=Nc1ccc(N)cc1)C(N)=Nc1ccc(N)cc1
inactive: HCT-15 colon 98.5% | HT29 colon 113% | SNB-75 CNS 91.8% | SNB-19 CNS 102% | U251 CNS 101% | SK-MEL-5 melanoma 98.7% | UACC-62 melanoma 104% | LOX IMVI melanoma 97.2% | SK-MEL-28 melanoma 117%

CCO/C=N/C1=C(C#N)C(c2ccc(OC)cc2)c2c(c3ccccc3n(C)c2=O)O1 (stereo unspecified)
inactive: HCT-15 colon 103% | HT29 colon 104% | SNB-75 CNS 78.1% | SNB-19 CNS 101% | U251 CNS 103% | PC-3 prostate 98.4% | UACC-62 melanoma 98.7% | LOX IMVI melanoma 99.1% | SK-MEL-28 melanoma 110%

C=CCO[C@H]1CO[C@H]2[C@@H]1OC[C@@H]2Oc1ccc(Nc2ccnc(Nc3ccc(O[C@H]4CO[C@H]5[C@@H]4OC[C@@H]5OCC=C)c(Cl)c3)n2)cc1Cl
active: HCT-15 colon -78.5% | HT29 colon -5.18% | SNB-75 CNS 0.0674% | SNB-19 CNS -90.3% | U251 CNS -59.5% | UACC-62 melanoma -92.2% | LOX IMVI melanoma -95% | SK-MEL-28 melanoma -80.3%
inactive: PC-3 prostate 14%

COc1ccc(/C(C)=C(\c2ccc(Cl)cc2)c2ccc(OCCN3CCCCC3)cc2)cc1F
inactive: SNB-75 CNS 65% | SNB-19 CNS 58.3% | U251 CNS 34.1% | SK-MEL-5 melanoma 57.1%
active: HCT-15 colon 0.563% | HT29 colon 4.57% | UACC-62 melanoma -33% | LOX IMVI melanoma -73.1% | SK-MEL-28 melanoma -21.3%

CCN(CC)CCCNC(=O)c1ccc(N)cc1O
inactive: HCT-15 colon 96.1% | HT29 colon 103% | SNB-75 CNS 113% | SNB-19 CNS 106% | U251 CNS 99% | PC-3 prostate 94.2% | UACC-62 melanoma 97.9% | LOX IMVI melanoma 90.6% | SK-MEL-28 melanoma 100%

CCOC(=O)c1c(C)nc2c(c1N)/C(=C/c1ccc(OC)cc1)C(=O)N2Cc1ccc(F)cc1
active: HCT-15 colon -80.6% | HT29 colon -75.9% | SNB-75 CNS -13.7% | SNB-19 CNS -67.4% | U251 CNS -81.5% | SK-MEL-5 melanoma -87.9% | UACC-62 melanoma -78.2% | LOX IMVI melanoma -93.1% | SK-MEL-28 melanoma -39.9%

COc1cc(/C=C/C(=O)c2ccc(Nc3nc(Nc4ccccc4)nc(Nc4ccc(Cl)cc4)n3)cc2)cc(OC)c1OC
inactive: HCT-15 colon 55.8% | HT29 colon 46.8% | SNB-75 CNS 57.5% | SNB-19 CNS 92.8% | U251 CNS 37.4% | SK-MEL-5 melanoma 39% | UACC-62 melanoma 59.8% | LOX IMVI melanoma 66.5%

COc1ccc(Nc2ncc(Br)c(NCCCNC(=O)C3CCC3)n2)cc1
active: SNB-75 CNS -4.95% | LOX IMVI melanoma 4.32%
inactive: HCT-15 colon 21.7% | HT29 colon 31% | SNB-19 CNS 33.1% | U251 CNS 19.8% | PC-3 prostate 39.2% | UACC-62 melanoma 56.6% | SK-MEL-28 melanoma 54.7%
